Potency and affinity values are given separately.
Tests used:
Staphylococcus aureus = conditions: Concentration 32 ug.mL-1;; ASSAY_TEST Inhibition of Bacterial Growth; detection method Absorption (OD600); MEDIA CAMHB; plate type 384well; NBS; CORNING #3640; time 18 hr
Escherichia coli = conditions: Concentration 32 ug.mL-1;; ASSAY_TEST Inhibition of Bacterial Growth; detection method Absorption (OD600); MEDIA CAMHB; plate type 384well; NBS; CORNING #3640; time 18 hr

## Cc1nnc2c(S(=O)(=O)N(Cc3cccc(F)c3)c3cccc(F)c3)cccn12
Staphylococcus aureus
  Inhibition: 18.57%
Escherichia coli
  Inhibition: 0.97%

## COc1ccc(NC(=O)CSc2nc3ccccc3n3cnnc23)cc1OC
Staphylococcus aureus
  Inhibition: 12.3%
Escherichia coli
  Inhibition: 2.46%

## Cc1ccc(Sc2nccn3c(=O)n(CC(=O)Nc4ccc(C)cc4Br)nc23)c(C)c1
Staphylococcus aureus
  Inhibition: 8.09%
Escherichia coli
  Inhibition: -4.19%

## COc1cc(OC)c(NC(=O)Cn2nc3c(SC4CCCCC4)nccn3c2=O)cc1Cl
Staphylococcus aureus
  Inhibition: 7.52%
Escherichia coli
  Inhibition: -4.1%

## CCOC(=O)c1ccc(NC(=O)Cn2nc3ccc(S(=O)(=O)C(C)(C)C)nn3c2=O)cc1
Staphylococcus aureus
  Inhibition: 5.05%
Escherichia coli
  Inhibition: -4.95%

## O=C(CSc1nnc2c(=O)n(-c3ccccc3)ccn12)N1CCN(c2ccc(F)cc2)CC1
Staphylococcus aureus
  Inhibition: 7.73%
Escherichia coli
  Inhibition: -1.4%

## COc1cccc(Oc2nccn3c(=O)n(CC(=O)NCc4ccc(SC)cc4)nc23)c1
Staphylococcus aureus
  Inhibition: 10.98%
Escherichia coli
  Inhibition: 2.64%

## O=c1c2nn(Cc3cccc([N+](=O)[O-])c3)c(=O)n2ccn1-c1ccccc1
Staphylococcus aureus
  Inhibition: -0.55%
Escherichia coli
  Inhibition: -2.06%

## Cc1ccccc1Oc1nc2ccccc2n2c(=O)n(CC(=O)NCc3ccc4c(c3)OCO4)nc12
Staphylococcus aureus
  Inhibition: 13.3%
Escherichia coli
  Inhibition: 0.04%

## COc1ccc(-c2cc3c4nnc(CCC(=O)NCc5ccc(OC)c(OC)c5)n4ccn3n2)cc1
Staphylococcus aureus
  Inhibition: 6.96%
Escherichia coli
  Inhibition: -5.17%

## COc1ccccc1-n1ccn2c(SCC#N)nnc2c1=O
Staphylococcus aureus
  Inhibition: 15.53%
Escherichia coli
  Inhibition: 0.38%

## CCCCn1c(=O)c2sccc2n2c(=O)n(CC(=O)N(C)c3ccccc3)nc12
Staphylococcus aureus
  Inhibition: -8.63%
Escherichia coli
  Inhibition: -12.98%

## O=C(Cn1nc2c(N3CCOCC3)nccn2c1=O)Nc1cccc(C(F)(F)F)c1
Staphylococcus aureus
  Inhibition: 4.69%
Escherichia coli
  Inhibition: -2.32%

## CCCCc1ccc(NC(=O)Cn2nc3c(Sc4ccccc4CC)nccn3c2=O)cc1
Staphylococcus aureus
  Inhibition: -7.41%
Escherichia coli
  Inhibition: -10.67%

## Cc1ccc2c(c1)N(C(=O)Cn1nc3ccc(Sc4ccccc4)nn3c1=O)CCO2
Staphylococcus aureus
  Inhibition: 5.63%
Escherichia coli
  Inhibition: 2.06%

## O=C(NCc1ccccc1)c1ccc2nn(CC(=O)N3CCN(c4ccccc4)CC3)c(=O)n2c1
Staphylococcus aureus
  Inhibition: 4.31%
Escherichia coli
  Inhibition: -4.36%

## COc1ccc(NC(=O)Cn2nc3c4cc(-c5cc(C)ccc5C)nn4ccn3c2=O)c(OC)c1
Staphylococcus aureus
  Inhibition: 3.39%
Escherichia coli
  Inhibition: 3.2%

## CSc1cccc(NC(=O)Cn2nc3c(N4CCCC(C)C4)nccn3c2=O)c1 (centres undefined)
Staphylococcus aureus
  Inhibition: -21.6%
Escherichia coli
  Inhibition: -14.98%

## COc1ccc(-c2cc3c4nn(CC(=O)Nc5ccc(C)c(F)c5)c(=O)n4ccn3n2)cc1
Staphylococcus aureus
  Inhibition: 0.97%
Escherichia coli
  Inhibition: 2.58%

## COc1ccc(CCn2c(=O)c3sccc3n3c(=O)n(Cc4ccc(F)cc4)nc23)cc1OC
Staphylococcus aureus
  Inhibition: 2.92%
Escherichia coli
  Inhibition: -0.5%

## O=C(NCc1ccccc1)c1ccc2nn(CC(=O)N3CCN(c4ccc(F)cc4)CC3)c(=O)n2c1
Staphylococcus aureus
  Inhibition: 4.28%
Escherichia coli
  Inhibition: -2.47%

## Cc1ccc(Oc2nccn3c(=O)n(CC(=O)Nc4cc(F)ccc4F)nc23)cc1
Staphylococcus aureus
  Inhibition: 15.96%
Escherichia coli
  Inhibition: -1.03%

## O=C(Cn1nc2ccc(Sc3cccc(F)c3)nn2c1=O)Nc1ccc2c(c1)OCCO2
Staphylococcus aureus
  Inhibition: 11.29%
Escherichia coli
  Inhibition: -2.18%

## Cc1cc2nn(CC(=O)Nc3ccc(F)cc3C)c(=O)n2c(Nc2ccc(F)cc2)n1
Staphylococcus aureus
  Inhibition: 9.22%
Escherichia coli
  Inhibition: -3.34%

## Cc1cccc(NC(=O)Cn2nc3ccc(SC(C)(C)C)nn3c2=O)c1
Staphylococcus aureus
  Inhibition: 3.72%
Escherichia coli
  Inhibition: -1.06%

## COc1ccc(CN(c2cc(C)cc(C)c2)S(=O)(=O)c2cccn3cnnc23)cc1F
Staphylococcus aureus
  Inhibition: -10.31%
Escherichia coli
  Inhibition: -13.2%

## CCc1ccc(N(Cc2ccc(C)cc2)S(=O)(=O)c2cccn3c(C)nnc23)cc1
Staphylococcus aureus
  Inhibition: 16.56%
Escherichia coli
  Inhibition: 0.51%
